# Measured values reported in PubChem BioAssay AID2253 (Southern Research Specialized Biocontainment Screening …, 2010).
# About 1,300 (59%) of roughly 2,200 compounds were called active. The rule behind the calls is not given here. So high a share suggests a set chosen from earlier hits. These entries were drawn from the full list. Entries with a potency or affinity are not part of this list.
# Assay: human monocytic cell viability reduction – S. typhimurium screen hits, cytotoxicity control for Salmonella PhoP regulon inhibitors, dose response (AID 2253)
# Conditions: THP-1 viability, CellTiter-Glo luminescence, 72 h; series mostly up to 50 µM; viability: at the top concentration
row,Compound,viability
1,COc1ccc(NC(=O)c2sccc2SCC#N)cc1,85.5% (inactive)
2,COC(=O)C1(O)CC(C(C)C)=NN1C(=O)c1ccc(Cl)cc1 (stereo not given),87.9% (inactive)
3,CCCCn1cnc2sc(-c3ccccc3)cc2c1=O,81.9% (inactive)
4,CCn1cc(C(=O)O)c(=O)c2cc(F)c(N3CCNCC3)cc21,92% (inactive)
5,CC(=O)Nc1ccc(C(=O)N2CCN(C(=O)c3ccco3)CC2)cc1,91.3% (inactive)
6,COc1cc(OC)c(NC(=O)Nc2ccc(OC)c(OC)c2)cc1Cl,90.3% (inactive)
7,CCn1cc(C(=O)O)c(=O)c2cc(F)c(N3CCN(C)CC3)cc21,100% (inactive)
8,O=C1OCC(CO)(CO)N=C1NNc1ccc(Cl)c(Cl)c1,89.3% (inactive)
9,Cc1ccc(NC(=O)COc2ncnc3c(Cl)cc(Cl)cc23)cc1[N+](=O)[O-],80.3% (inactive)
10,COC(=O)CCC(=O)Nc1ccc(Cl)c(Cl)c1,102% (inactive)
11,CC(C)Cc1oc(C(=O)O)cc1CN,97.5% (inactive)
12,Cc1ccc(CNc2oc(-c3cccs3)nc2C#N)cc1,88.9% [at 25 µM] (inactive)
13,CC1C(C#N)=C(N)OC2=C1C(=O)CCC2 (stereo not given),98.9% (inactive)
14,CCCCN(CCCC)C(=O)c1cn(CC)c2cc(N3CCN(C)CC3)c(F)cc2c1=O,91.2% (inactive)
15,Cc1[nH][nH]c(=O)c1C(c1ccc(O)c([N+](=O)[O-])c1)c1c(C)[nH][nH]c1=O,93.3% (inactive)
16,COc1cc(CNCc2ccccn2)ccc1OCC(=O)NC(C)(C)C,95.7% (inactive)
17,O=C(CN(c1ccc(F)cc1)S(=O)(=O)c1ccc2c(c1)OCCO2)NCc1cccnc1,92.6% (inactive)
18,COCCn1cc(C(=O)N2CCC(C)CC2)c2c3ccccc3n(C)c2c1=O,82.2% (inactive)
19,Cc1ccc(S(=O)(=O)N2CCC(C(N)=O)CC2)c(C)c1C,87.3% (inactive)
20,O=C(NCc1cccs1)[C@@H]1CSC2c3ccccc3C(=O)N21 (stereo not given in full),97.5% (inactive)
